Measured values taken from PubChem BioAssay (NCATS).
Values joined by “and” are separate entries in the source; they are usually repeats but may differ in a detail not shown here. Equal entries are not always repeated. Records with an inconclusive call do not appear. Values without a mark were called inactive. Active and inactive are the calls of the source. Calls follow the shape of the dose curve; as a rule, active = well fitted cell-killing curve with a large enough effect; inconclusive = small, poorly fitted or top-dose-only effect, or effect the other way; inactive = flat fitted curve, though single readings scatter.

System: PA-1
Experiment: Primary qHTS to identify gynecologic anti-cancer compounds using libraries of approved drugs and bioactive compounds (AID 1345084); also: nearly all actives have a fitted effect of over 55% in size
Details: Gynecologic cancer cell panel viability, ATPlite luminescence, 48 h; series mostly up to 57.5 µM; activity change, negative = cytotoxicity: at the top concentration
Method in brief: (§1)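 Cells, 1,000 per well, plated 16 h, then exposed 48 h at 37 C to compounds. Viability by ATPlite luminescence after 15 min at room temperature.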
% is scaled to controls: 0 for no effect and ±100 for the full control effect; potency is read from the fitted curve at half-maximal effect.

| SMILES | activity change, negative = cytotoxicity | Potency |
| --- | --- | --- |
| O=C(/C=C/c1ccc(O)cc1)OC[C@]12O[C@H]1[C@@H](O)[C@@H]1C=CO[C@@H](O[C@@H]3O[C@H](CO)[C@@H](O)[C@H](O)[C@H]3O)[C@@H]12 | 13.6% [at 25.3 µM] |  |
| CC(=O)OCC(=O)O[C@@H]1[C@H]2[C@@H](OC(=O)c3ccccc3)[C@@H](C)C[C@]2(O)[C@H](OC(C)=O)C2(C)[C@H]3CC(C)(C)C(=O)[C@@H]3CC1(OC(C)=O)[C@@H]2OC(C)=O (stereo partly specified) | 3.55% [at 25.3 µM] |  |
| CN1C(=O)c2ccccc2-n2c(nc3ccccc3c2=O)[C@@]12O[C@H]2c1ccccc1 | -4.64% [at 38.5 µM] |  |
| C#Cc1cnc2[nH]c(=O)n(C(CC)CC)c2n1 | 1.07% |  |
| CCNC(=O)[C@H]1O[C@H](n2cnc3c(NCC(c4ccccc4)c4ccccc4)nc(C(=O)NCCNC(=O)NC4CCN(c5ccccn5)CC4)nc32)[C@H](O)[C@@H]1O | 9.68% |  |
| C=C[C@H]1[C@H](O[C@@H]2O[C@H](CO)[C@@H](O)[C@H](O)[C@H]2O)OC=C2C(=O)OCC[C@]21O | -2.06% [at 38.5 µM] |  |
| Nc1c(Br)cc(Br)cc1CNC1CCC(O)CC1 (stereo unspecified) | -20.8% |  |
| CCC(C)/C=C(C)/C=C/C1=CC2=C(Cl)C(=O)C(C)(OC(C)=O)C(=O)C2=CN1C1CCCCN(C(CCC(N)=O)C(=O)O)C1=O (stereo unspecified) | 2.25% [at 25.3 µM] |  |
| CCC[C@@H]1C[C@@H](C(=O)N[C@@H]([C@H]2O[C@H](SC)[C@H](OP(=O)(O)O)[C@@H](O)[C@H]2O)[C@H](C)Cl)N(C)C1 | -0.116% [at 25.3 µM] |  |
| COc1cc([C@H]2OC[C@@H]3[C@@H](c4ccc(O[C@@H]5O[C@H](CO)[C@@H](O)[C@H](O)[C@H]5O)c(OC)c4)OC[C@]23O)ccc1O | 1.76% [at 25.3 µM] |  |
| COCCN(C)Cc1ccc2nc3sc(C(=O)N(C)C4CCCCC4)cn3c2c1 | 11.8% |  |
| CCC(=O)O[C@]1(C(=O)CCl)[C@@H](C)C[C@H]2[C@@H]3C[C@H](F)C4=CC(=O)C=C[C@]4(C)[C@@]3(F)[C@@H](O)C[C@@]21C | 5.68% |  |
| CC(C)CC(=O)n1cc(C(N)=O)c(=O)cc1C(O)c1ccccc1 (stereo unspecified) | 2.81% [at 38.5 µM] |  |
| CC1(C)CC[C@]2(C(=O)O[C@@H]3O[C@H](CO)[C@@H](O)[C@H](O)[C@H]3O)CC[C@]3(C)C(=CCC4[C@@]5(C)C[C@@H](O)[C@H](O)C(CO)(CO)C5CC[C@]43C)C2[C@@H]1O (stereo partly specified) | 3.75% [at 25.3 µM] |  |
| OC[C@H]1O[C@@H](OC(CCCCc2ccc(O)cc2)CCc2ccc(O)cc2)[C@H](O[C@@H]2OC[C@](O)(CO)[C@H]2O)[C@@H](O)[C@@H]1O (stereo partly specified) | -5.88% [at 25.3 µM] |  |
| Cn1c(=O)cc(N2CCCC(N)C2)n(Cc2ccccc2C#N)c1=O (stereo unspecified) | 8.36% |  |
| CC[C@H]1OC(=O)C[C@@H](O)[C@H](C)[C@@H](O[C@@H]2O[C@H](C)[C@@H](O)[C@H](N(C)C)[C@H]2O)[C@@H](CCN2C[C@H](C)C[C@H](C)C2)C[C@@H](C)C(=O)/C=C/C(C)=C/[C@@H]1CO[C@@H]1O[C@H](C)[C@@H](O)[C@@H](OC)[C@H]1OC | -1.3% |  |
| C[C@@H]1C[C@H]2[C@@H]3CCC4=CC(=O)C=C[C@]4(C)[C@@]3(F)[C@@H](O)C[C@]2(C)[C@@]1(O)C(=O)COP(=O)(O)O | 5.34% |  |
| CC(=O)OC(C)OC(=O)C(C)c1ccc(-c2ccccc2)c(F)c1 (stereo unspecified) | 12.3% |  |
| CCC(C)/C=C(C)/C=C/C1=CC2=C(Cl)C(=O)C(C)(OC(C)=O)C(=O)C2=CN1CCCC(=O)O (stereo unspecified) | 10.4% [at 25.3 µM] |  |
| NS(=O)(=O)OC[C@@H]1C[C@@H](n2ccc3c(N[C@H]4CCc5ccccc54)ncnc32)C[C@@H]1O |  | 708 nM (active) and 1 µM (active) |
| CC(C)CC1(C(=O)OCc2ccc(O[C@@H]3O[C@H](CO)[C@@H](O)[C@H](O)[C@H]3O)cc2)CC(=O)OC(C(=O)O)CC(=O)OCC2OC(O1)C(OC(=O)/C=C/c1ccc(O)cc1)C(O)C2O (stereo partly specified) | -8.97% [at 11.6 µM] |  |
| OC[C@H]1O[C@@H](OCCc2ccc(O)cc2)[C@H](O)[C@@H](O)[C@@H]1O | -1.83% |  |

System: SKOV3
Experiment: as above
Details: Gynecologic cancer cell panel viability, ATPlite luminescence, 48 h; series mostly up to 57.5 µM; activity change, negative = cytotoxicity: at the top concentration
Method in brief: as §1

| SMILES | activity change, negative = cytotoxicity | Potency |
| --- | --- | --- |
| NC(Cc1c[nH]c2ccccc12)C(=O)NC(CCC(=O)O)C(=O)O (stereo unspecified) | 0% |  |
| CC(C)C1=CC2=CCC3[C@](C)(CCC[C@@]3(C)C(=O)O)C2CC1=O (stereo partly specified) | 22.9% [at 38.5 µM] |  |
| CC1(C)CC[C@]2(C(=O)O[C@@H]3O[C@H](CO)[C@@H](O)[C@H](O)[C@H]3O)CC[C@]3(C)C(=CCC4[C@@]5(C)C[C@@H](O)[C@H](O)[C@@](C)(CO)C5CC[C@]43C)C2C1 (stereo partly specified) | 21.7% [at 25.3 µM] |  |
| COc1ccc([C@H]2Cc3cccc(O)c3C(=O)O2)cc1 | -0.324% |  |
| O=C(O)C[C@@H](NC(=O)c1cc(-c2ccc(-c3ccncc3)cc2)cs1)c1ccccc1 | -15.3% |  |
| C[C@@H]1CC[C@]2(C(=O)O)CC[C@]3(C)C(=CCC4[C@]5(C)C(CC[C@]43C)C(C)(C)[C@@H](O)[C@H](O)[C@@H]5O)C2[C@]1(C)O (stereo partly specified) | 3.95% [at 25.3 µM] |  |
| CCC(=O)NS(=O)(=O)c1ccc(-c2c(-c3ccccc3)noc2C)cc1 | -1.77% |  |
| CC(C)(C)c1cc(CN2CCN(CC(O)c3ccc(Cl)cc3)CC2)cc(C(C)(C)C)c1O (stereo unspecified) | 8.01% |  |
| CCOc1nc2cccc(C(=O)O)c2n1Cc1ccc(-c2ccccc2-c2noc(=O)[nH]2)cc1 | 24.6% |  |
| CC1(O)CCC2C(C(=O)O)=COC(OC3OC(CO)C(O)C(O)C3OC(=O)/C=C/c3ccc(O)cc3)C21 (stereo unspecified) | -27.4% [at 25.3 µM] |  |
| COc1c2c(c(C)c3c1C(=O)OC3)O[C@@]1(C)C[C@@H](O)[C@]34O[C@](OC)(CC[C@]3(C)[C@H]1C2)OC4(C)C | 6.43% [at 25.3 µM] |  |
| CN1Cc2c(N)cccc2C(c2ccccc2)C1 (stereo unspecified) | -6.62% |  |
| COC(=O)CC1(O)C(=O)Nc2ccccc21 (stereo unspecified) | 0% |  |
| CC1=C2[C@@H]([C@H](C)CC[C@H]2/C=C(\C)C(=O)O)[C@H](O)C1 | -13.8% |  |
| C[C@]12C=CC(=O)C=C1CC[C@@H]1[C@@H]2[C@@H](O)C[C@@]2(C)[C@H]1CC[C@]2(O)C(=O)COC(=O)CCC(=O)O | -6.64% |  |
| O=C(/C=C/c1ccc(O)cc1)OC[C@]12O[C@H]1[C@@H](O)[C@@H]1C=CO[C@@H](O[C@@H]3O[C@H](CO)[C@@H](O)[C@H](O)[C@H]3O)[C@@H]12 | -2.77% [at 25.3 µM] |  |
| CC(=O)OCC(=O)O[C@@H]1[C@H]2[C@@H](OC(=O)c3ccccc3)[C@@H](C)C[C@]2(O)[C@H](OC(C)=O)C2(C)[C@H]3CC(C)(C)C(=O)[C@@H]3CC1(OC(C)=O)[C@@H]2OC(C)=O (stereo partly specified) | 22.1% [at 25.3 µM] |  |
| CN1C(=O)c2ccccc2-n2c(nc3ccccc3c2=O)[C@@]12O[C@H]2c1ccccc1 | -3.04% [at 38.5 µM] |  |
| C#Cc1cnc2[nH]c(=O)n(C(CC)CC)c2n1 | 22.1% |  |

| SMILES | activity change, negative = cytotoxicity | Potency |
| --- | --- | --- |
| CCNC(=O)[C@H]1O[C@H](n2cnc3c(NCC(c4ccccc4)c4ccccc4)nc(C(=O)NCCNC(=O)NC4CCN(c5ccccn5)CC4)nc32)[C@H](O)[C@@H]1O | 28.3% |  |
| C=C[C@H]1[C@H](O[C@@H]2O[C@H](CO)[C@@H](O)[C@H](O)[C@H]2O)OC=C2C(=O)OCC[C@]21O | 4.14% [at 38.5 µM] |  |
| Nc1c(Br)cc(Br)cc1CNC1CCC(O)CC1 (stereo unspecified) | -23.6% |  |
| CCC(C)/C=C(C)/C=C/C1=CC2=C(Cl)C(=O)C(C)(OC(C)=O)C(=O)C2=CN1C1CCCCN(C(CCC(N)=O)C(=O)O)C1=O (stereo unspecified) | -2.96% [at 25.3 µM] |  |
| CCC[C@@H]1C[C@@H](C(=O)N[C@@H]([C@H]2O[C@H](SC)[C@H](OP(=O)(O)O)[C@@H](O)[C@H]2O)[C@H](C)Cl)N(C)C1 | -4.48% [at 25.3 µM] |  |
| COc1cc([C@H]2OC[C@@H]3[C@@H](c4ccc(O[C@@H]5O[C@H](CO)[C@@H](O)[C@H](O)[C@H]5O)c(OC)c4)OC[C@]23O)ccc1O | 2.09% [at 25.3 µM] |  |
| COCCN(C)Cc1ccc2nc3sc(C(=O)N(C)C4CCCCC4)cn3c2c1 | 23.3% |  |
| CCC(=O)O[C@]1(C(=O)CCl)[C@@H](C)C[C@H]2[C@@H]3C[C@H](F)C4=CC(=O)C=C[C@]4(C)[C@@]3(F)[C@@H](O)C[C@@]21C | -4.04% |  |
| CC(C)CC(=O)n1cc(C(N)=O)c(=O)cc1C(O)c1ccccc1 (stereo unspecified) | 10.9% [at 38.5 µM] |  |
| CC1(C)CC[C@]2(C(=O)O[C@@H]3O[C@H](CO)[C@@H](O)[C@H](O)[C@H]3O)CC[C@]3(C)C(=CCC4[C@@]5(C)C[C@@H](O)[C@H](O)C(CO)(CO)C5CC[C@]43C)C2[C@@H]1O (stereo partly specified) | -13.3% [at 25.3 µM] |  |
| OC[C@H]1O[C@@H](OC(CCCCc2ccc(O)cc2)CCc2ccc(O)cc2)[C@H](O[C@@H]2OC[C@](O)(CO)[C@H]2O)[C@@H](O)[C@@H]1O (stereo partly specified) | -2.82% [at 25.3 µM] |  |
| Cn1c(=O)cc(N2CCCC(N)C2)n(Cc2ccccc2C#N)c1=O (stereo unspecified) | 26.9% |  |
| CC[C@H]1OC(=O)C[C@@H](O)[C@H](C)[C@@H](O[C@@H]2O[C@H](C)[C@@H](O)[C@H](N(C)C)[C@H]2O)[C@@H](CCN2C[C@H](C)C[C@H](C)C2)C[C@@H](C)C(=O)/C=C/C(C)=C/[C@@H]1CO[C@@H]1O[C@H](C)[C@@H](O)[C@@H](OC)[C@H]1OC | 7.34% |  |
| C[C@@H]1C[C@H]2[C@@H]3CCC4=CC(=O)C=C[C@]4(C)[C@@]3(F)[C@@H](O)C[C@]2(C)[C@@]1(O)C(=O)COP(=O)(O)O | -1.02% |  |
| CC(=O)OC(C)OC(=O)C(C)c1ccc(-c2ccccc2)c(F)c1 (stereo unspecified) | 22% |  |
| CCC(C)/C=C(C)/C=C/C1=CC2=C(Cl)C(=O)C(C)(OC(C)=O)C(=O)C2=CN1CCCC(=O)O (stereo unspecified) | -1.54% [at 25.3 µM] |  |
| NS(=O)(=O)OC[C@@H]1C[C@@H](n2ccc3c(N[C@H]4CCc5ccccc54)ncnc32)C[C@@H]1O |  | 10 µM (active) |
| CC(C)CC1(C(=O)OCc2ccc(O[C@@H]3O[C@H](CO)[C@@H](O)[C@H](O)[C@H]3O)cc2)CC(=O)OC(C(=O)O)CC(=O)OCC2OC(O1)C(OC(=O)/C=C/c1ccc(O)cc1)C(O)C2O (stereo partly specified) | -14.9% [at 11.6 µM] |  |
| OC[C@H]1O[C@@H](OCCc2ccc(O)cc2)[C@H](O)[C@@H](O)[C@@H]1O | -0.878% |  |
